In ChEMBL document CHEMBL3433997, “St. Jude Leishmania screening dataset” (2016) one finds inhibition data, which are given here for 36 compounds.

Common to all, as to assay type: functional
The target in assay [1] is Solute carrier family 2, facilitated glucose transporter member 1 (Homo sapiens) (UniProt P11166). The assay is described as follows: ST_JUDE_LEISH: Cytotoxicity at 2uM final concentration against transgenic Leishmania Mexicana promastigotes LmGLUT1 that are glucose transport deficient and complemented with the human glucose transporter GLUT1. Activity is measured by DNA content using SYBR green in vitro.

The target of assay [2] is Hexose transporter 1 (Plasmodium falciparum) (UniProt O97467). The assay is described as follows: ST_JUDE_LEISH: Cytotoxicity at 2uM final concentration against transgenic Leishmania Mexicana promastigotes LmPfHT that are glucose transport deficient and complemented with the Plasmodium falciparum hexose transporter. Activity is measured by DNA content using SYBR green in vitro.

The target in assay [3] is Glucose transporter (Leishmania mexicana) (UniProt O61059). The assay is described as follows: ST_JUDE_LEISH: Cytotoxicity at 2uM final concentration against transgenic Leishmania Mexicana promastigotes LmGT2 that are glucose transport deficient and complemented with the L. Mexicana glucose transporter 2. Activity is measured by DNA content using SYBR green in vitro.

By inhibition is commonly meant the drop in the measured response relative to a control, in per cent.

Sequence of Solute carrier family 2, facilitated glucose transporter member 1 (Homo sapiens) (P11166 whole entry): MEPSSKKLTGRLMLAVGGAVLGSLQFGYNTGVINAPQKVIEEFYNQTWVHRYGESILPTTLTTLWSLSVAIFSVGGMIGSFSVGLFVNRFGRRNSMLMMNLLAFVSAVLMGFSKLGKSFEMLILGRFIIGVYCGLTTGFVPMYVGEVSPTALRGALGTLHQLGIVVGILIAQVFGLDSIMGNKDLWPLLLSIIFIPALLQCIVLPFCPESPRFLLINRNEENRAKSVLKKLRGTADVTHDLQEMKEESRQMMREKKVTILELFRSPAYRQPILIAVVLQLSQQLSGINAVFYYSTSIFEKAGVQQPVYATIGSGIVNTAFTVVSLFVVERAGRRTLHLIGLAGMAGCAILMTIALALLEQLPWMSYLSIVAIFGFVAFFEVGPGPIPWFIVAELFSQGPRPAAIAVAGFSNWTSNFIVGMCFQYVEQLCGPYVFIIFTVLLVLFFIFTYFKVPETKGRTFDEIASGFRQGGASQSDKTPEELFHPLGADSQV

Regarding `COc1cc(Cl)c(C)cc1-n1cc(C(=O)c2cc(Br)ccc2O)cc(C#N)c1=O`, the inhibition in assay [1] was -0.77%; in assay [2], -1.65%; in assay [3], 0.03%.
Taken in the same sequence, the figures for `CS(=O)(=O)c1cc2c(Nc3ccc(N4CCOCC4)cc3)c(C(N)=O)cnc2cc1Br` were 4.41%, 1.07% and 3.69%.
Taken in the same sequence, the figures for `COc1ccc(CNCc2ccccc2)cc1-c1ccc(S(=O)(=O)NCCN2CCCC2)s1` were 1.43%, 2.19% and 4.5%.
Taken in the same sequence, the figures for `O=C(NCCc1ccc(Cl)c(Cl)c1)C1CCCN(C(=O)c2ccc(O)c(-c3ccc(Cl)c(Cl)c3)c2)C1` (stereo not drawn) were 1.33%, 2.53% and 4.3%.
With `CCN(CC)CC(O)c1cc(-c2ccc(OC)cc2)nc2cc(Cl)ccc12` (stereo not drawn), the inhibition in assay [1] came out at 6.97%; in assay [2] it was 5.08%; in assay [3] it was 7.55%.
Taken in the same sequence, the figures for `CC=CCON1C(=N)NC(=N)NC1(C)C` were 1.93%, 1.47% and 1.8%.
Regarding `CCNc1cc(C)nc(Nc2ccc(NS(=O)(=O)c3cc(OC)ccc3OC)cc2)n1`, the inhibition in assay [1] was found to be 16.8%; in assay [2] it was 12.1%; in assay [3], 5.24%.
As to `O=C(/C=C/c1ccc(Cl)c(Cl)c1)NCCCCCN1CCC(NC(=O)Nc2ccc([N+](=O)[O-])cc2)CC1`, the figures for the inhibition in assay [1], in assay [2] and in assay [3] were -0.34%, 1.11% and -0.43%, respectively.
Taken in the same sequence, the figures for `O=C(/C=C/c1cccc(Cl)c1)N1CCC(C(O)CN2CCC3(CC2)CN(C(=O)/C=C/c2cccc(Cl)c2)c2ccccc23)CC1` (stereo not drawn) were 0.54%, 1.87% and 0.82%.
Taken in the same sequence, the figures for `O=C(Nc1ccccc1)N1CCOC(CCN2CCC(F)(F)CC2)(c2ccc(Cl)c(Cl)c2)C1` (stereo not drawn) were 2.76%, 4.85% and 1.24%.
Taken in the same sequence, the figures for `c1ccc(CCNc2ccnc(Nc3ccc4[nH]nnc4c3)n2)cc1` were 14.1%, 13.9% and 10.8%.
With `COc1ccc2nccc([C@@H](O)CN3CCC(NCc4nc5cc(F)ccc5o4)CC3)c2c1`, the inhibition in assay [1] was 8.07%; in assay [2], 6.24%; in assay [3], 1.01%.
Taken in the same sequence, the figures for `OC(CNC1CCCCC1)Cn1c2ccc(Br)cc2c2cc(Br)ccc21` (stereo not drawn) were 0.51%, 0.28% and 0.64%.
Taken in the same sequence, the figures for `Cc1nc2ccc(-c3nc4cc(N)ccc4[nH]3)cc2[nH]1` were -2.46%, 10% and 1.44%.
Taken in the same sequence, the figures for `CC(=O)Nc1ccc(C(=O)Nc2cccc(-c3ccc(-c4nc5cc(F)ccc5[nH]4)s3)c2)cn1` were 0.96%, 1.55% and 2.75%.
For the compound `CN(C)CCC=C1c2ccccc2Sc2c(O)cc(Cl)cc21`, the inhibition is -0.51% in assay [1], 4.06% in assay [2] and 1.71% in assay [3].
Taken in the same sequence, the figures for `COc1ccc(C(=O)C2CC2CN(C)CCC(O)c2ccc(Cl)c(Cl)c2)cc1` (stereo not drawn) were 1.1%, 1.11% and 4.55%.
Regarding `CN(N=Cc1ccccc1)C(=N)NCCCC#Cc1cccc(CN2CCCC2)c1`, the inhibition in assay [1] is 11.4%; in assay [2], 6.82%; in assay [3] it was 1.72%.
In the same order, the values of `Cc1c(C(C)(C)C)ccc2nc(N)nc(N)c12` are 64%, 63.5% and 56.6%.
For `COc1ccc(O)cc1/C=N/Nc1ccnc2cc(Cl)ccc12`, the results for the inhibition in assay [1], in assay [2] and in assay [3] were 7.1%, 5.98% and 9.21%, respectively.
In the same order, the values of `O=C(NCCCCN1CCC(c2ccc3c(c2OCCO)CCCC3)CC1)c1sc(-c2ccc(C(F)(F)F)cc2)nc1CO` are 3.31%, 2.17% and 3.21%.
Taken in the same sequence, the figures for `CC(=O)c1ccc(-c2cccc3c(CC(=O)Nc4ccc5nccc(N6CCN(C)CC6)c5c4)cccc23)cc1` were 0.38%, 1.03% and -1.81%.
In the same order, the values of `O=C(Nc1ccc(-c2cccc(-c3nc4cc(C(F)(F)F)ccc4[nH]3)c2)cc1)c1csnn1` are 16.1%, 23.4% and 14.2%.
Regarding `COc1ccc(Br)cc1/C=C/C(=O)Nc1ccc(C2CCCN(C)C2)cc1` (stereo not drawn), the figures for the inhibition in assay [1], in assay [2] and in assay [3] were 3.89%, 2.73% and 5.71%, respectively.
`Cc1cc(CNCCCCCCNCc2ccc(-c3ccccc3)cc2)ccc1O`: the inhibition turned out to be 7.54% in assay [1], 7.79% in assay [2] and 4.84% in assay [3].
For `CCCCCC(C)(C)NC[C@@H](O)[C@H](Cc1ccccc1)NC(=O)c1cc(NCC)cc(N2CCCC2=O)c1`, the figures for the inhibition in assay [1], in assay [2] and in assay [3] were -0.4%, 0.68% and -1.82%, respectively.
For `Nc1nc(N)c2c(ccc3c2ccn3C2CCCCC2)n1`, the inhibition in assay [1] turned out to be 24.3%; in assay [2], 36.6%; in assay [3], 25.7%.
Taken in the same sequence, the figures for `COc1ccc(CNCc2ccc(F)cc2)cc1-c1ccc(OC)c(S(=O)(=O)NCCN2CCCC2)c1` were 5.21%, 6.27% and 4.28%.
For the compound `Fc1ccccc1CNc1ncc(-c2ccsc2)c(-c2nccs2)n1`, the inhibition in assay [1] is -0.99%; in assay [2], 0.2%; in assay [3], -3%.
Taken in the same sequence, the figures for `CC(=O)C=C1CC(=O)N(C[C@@H](O)[C@H]2O[C@@H]3OC(C)(C)O[C@@H]3[C@H]2O)c2ccccc2N1` were 2.82%, 3.82% and 2.35%.
As to `O=C(N[C@@H](CC1CCCCC1)C(=O)NC1CCCc2ccccc21)c1ccc(O)c(-c2ccc(Cl)c(Cl)c2)c1` (stereo partly drawn), the inhibition in assay [1] came to 1.23%; in assay [2] it was 0.75%; in assay [3] it was 0.12%.
`COc1c(C2CCN(CCCCNC(=O)c3noc(-c4ccc(C#N)cc4)n3)CC2)ccc2c1CCCC2`: the inhibition in assay [1] came to 2.99%; in assay [2], 1.9%; in assay [3], 2.85%.
In the same order, the values of `OCCN1CCN(Cc2ccc(-c3cccc(-c4nc5ccccc5[nH]4)c3)cc2)CC1` are -1.4%, -2.88% and -1.5%.
In the same order, the values of `O=C(NCCOc1ccccc1)[C@H](Cc1ccccc1)Nc1ccnc(NCC2CCCCC2)n1` are 2.23%, 1.21% and 0.92%.
As for `Fc1ccc(-c2cc3ncnc(N4CCN(CCN5CCCC5)CC4)c3s2)cc1`, the inhibition turned out to be 14.6% in assay [1], 12.9% in assay [2] and 11.1% in assay [3].
Regarding `Cc1cc(N2CCCC2)nc(Nc2ccc(NC(=O)c3ccco3)cc2)n1`, the inhibition is 0.47% in assay [1], 3.07% in assay [2] and -0.1% in assay [3].
